Data published in PubChem BioAssay (Tox21).
Results filed as inconclusive are left out. A number with no mark means an inactive call. Activity calls are given as the source filed them. Calls come from the whole dose curve.

assay: p53 small molecule agonists, cell-based qHTS assay with rat liver microsomes: qHTS cell viability counter screen (AID 1963580); conditions: p53RE-bla HCT-116 + rat microsomes, ATP viability, 16 h; series mostly up to 66 µM; activity change, negative = cytotoxicity: at the top concentration; note: nearly all actives have a fitted effect of over 45% in size
Source text: National Center for Advancing Translational Sciences [NCATS]
Division of Preclinical Innovation [DPI]
U.S. Environmental Protection Agency [EPA]
National Institutes of Environmental Health Sciences [NIEHS]
National Toxicology Program [NTP]
U.S. Food and Drug Administration [FDA]
p53, a tumor suppressor protein, is activated following cellular insult, including DNA damage and other cellular stresses. The activation of p53 regulates cell fate by inducing DNA repair, cell cycle arrest, apoptosis, or cellular senescence. The activation of p53, therefore, is a good indicator of DNA damage and other cellular stresses. The CellSensor p53RE-bla HCT-116 cell line contains a stably integrated beta-lactamase reporter gene under control of the p53 response elements. The activation of the reporter gene under culture conditions can be detected by fluorescence intensity. This cell line was used to screen the Tox21 10K compound library in the condition of presence of rat liver microsomes and to identify agonists that activate the p53 signaling pathway after in vitro metabolic activation (Ooka et al., Archive of Toxicology 96:1975-1987, 2022). The cytotoxicity of the Tox21 compound library against the p53 RE-bla HCT-116 cell line was tested in parallel by measuring the intra cellular ATP content in the same wells.
Tox21 Assay Protocol Summary:
The p53RE-bla cells were dispensed at 4,000cells/3ul/well in 1536-well black-clear bottom plates. After the assay plates were incubated at 37 C, 5% CO2 incubator for 5 hours, 23 nL of compounds dissolved in DMSO, positive controls or DMSO only was transferred to the assay plate. Following compound addition, 3 uL of rat liver microsomes (Molecular Toxicology, Boone, NC) at final concentration of 0.5 mg/mL and 1uL of B-Nicotinamide adenine dinucleotide 2'-phosphate (NADPH) at final concentration of 0.5 mg/mL were transferred to the assay plate. The plates were incubated at 37 C for 16 hours. 1 uL of LiveBLAzer detection mixture was added to each well and the plates were incubated at room temperature in the dark for 2 h. Fluorescence intensity at 460 and 530 nm emission and 405 nm excitation were measured by an Envision plate reader. For cell viability readout that measures cytotoxicity, 4 ul/well of CellTiter-Glo reagent was added into the assay plates using a Flying Reagent Dispenser. After 30 min incubation at room temperature, the luminescence intensity in the plates was measured using a ViewLux plate reader.
% is set by controls: 0 for no effect and ±100 for the full control effect; potency is the fitted concentration of half-maximal effect.

Compared with `Cc1cccc(OCC(O)CNC(C)(C)C)c1C` (stereo not given), `CCC(C)(CN(C)C)OC(=O)c1ccccc1` (stereo not given) is lower in “activity change, negative = cytotoxicity” value: 6.64% [at 30.3 µM] for the first, -1.49% [at 30.3 µM] for the second.

Going from `CCN(CC)CC1CCCCN1CC(=O)N1c2ccccc2C(=O)Nc2cccnc21` (stereo not given) to `CN(C)CCCN1c2ccccc2CCc2ccc(Cl)cc21`, the “activity change, negative = cytotoxicity” value rises from -5% [at 30.3 µM] to -4.65% [at 30.3 µM].

First: COc1ccccc1N1CCN(CC(O)COc2cccc3ccccc23)CC1 (stereo not given)
Second: O=C(CCCN1CCN(c2ccc(F)cc2)CC1)NC1c2ccccc2CSc2ccccc21 (stereo not given)
The “activity change, negative = cytotoxicity” value of the first is higher: -3.5% [at 30.3 µM] for the first, -8.92% [at 30.3 µM] for the second.

First: Cc1onc(-c2c(Cl)cccc2Cl)c1C(=O)Cl
Second: Cc1ccc(Nc2c(F)cccc2Cl)c(CC(=O)O)c1
The “activity change, negative = cytotoxicity” value of the first is lower: -3.97% [at 30.3 µM] for the first, 1.01% [at 30.3 µM] for the second.

Compared with `CC(C)(C)c1ccc(C(=O)CCCN2CCC(OC(c3ccccc3)c3ccccc3)CC2)cc1`, `Cc1cc(C(C#N)c2ccc(Cl)cc2)c(Cl)cc1NC(=O)c1cc(I)cc(I)c1O` (stereo not given) is lower in “activity change, negative = cytotoxicity” value: -0.637% [at 30.3 µM] for the first, -8.17% [at 30.3 µM] for the second.

Compared with `OC[C@H]1O[C@@H]2O[C@H]3[C@H](O)[C@@H](O)[C@@H](O[C@H]4[C@H](O)[C@@H](O)[C@@H](O[C@H]5[C@H](O)[C@@H](O)[C@@H](O[C@H]6[C@H](O)[C@@H](O)[C@@H](O[C@H]7[C@H](O)[C@@H](O)[C@@H](O[C@H]8[C@H](O)[C@@H](O)[C@@H](O[C@H]9[C@H](O)[C@@H](O)[C@@H](O[C@H]1[C@H](O)[C@H]2O)O[C@@H]9CO)O[C@@H]8CO)O[C@@H]7CO)O[C@@H]6CO)O[C@@H]5CO)O[C@@H]4CO)O[C@@H]3CO`, `CCCC(=O)OC[C@@H](OC(=O)CCC)[C@@H](OC(=O)CCC)[C@H](Cn1c2nc(=O)[nH]c(=O)c-2nc2cc(C)c(C)cc21)OC(=O)CCC` is lower in “activity change, negative = cytotoxicity” value: 15.8% [at 30.3 µM] for the first, 0.0279% [at 30.3 µM] for the second.

Compared with `CC(=O)OCC(=O)[C@@]1(O)CC[C@H]2[C@@H]3CCC4=CC(=O)CC[C@]4(C)[C@H]3C(=O)C[C@@]21C`, `COc1cc(NS(=O)(=O)c2ccc(N)cc2)nc(C)n1` is lower in “activity change, negative = cytotoxicity” value: 0.107% [at 30.3 µM] for the first, -0.518% [at 30.3 µM] for the second.

First: CC(=O)Nc1ccc(/C=N/NC(N)=S)cc1
Second: C/C=C/C=N/NC(=O)c1ccncc1
The “activity change, negative = cytotoxicity” value of the first is lower: 0.361% [at 30.3 µM] for the first, 21.9% [at 30.3 µM] for the second.

In the case of `NCCc1ccn[nH]1`, the “activity change, negative = cytotoxicity” value was -1.61% [at 30.3 µM].

Compared with `O=C(O)c1ccc2cc(C(=O)O)ccc2c1`, `CC(=O)c1ccc([N+](=O)[O-])cc1` is lower in “activity change, negative = cytotoxicity” value: 4.1% for the first, 3.72% for the second.

Going from `O=S(=O)(O)c1cc(O)c2ccc(Nc3ccccc3)cc2c1` to `CC1=NN(c2cccc(S(=O)(=O)O)c2)C(=O)C1`, the “activity change, negative = cytotoxicity” value falls from 32.3% to -11.1%.

First: O=[N+]([O-])c1ccc(Cl)cc1Cl
Second: O=C(NCc1ncc(C(F)(F)F)cc1Cl)c1c(Cl)cccc1Cl
The “activity change, negative = cytotoxicity” value of the first is higher: 1.87% for the first, -0.392% for the second.

Going from `CC(C)(CO)[N+](=O)[O-]` to `CCC(C)O` (stereo not given), the “activity change, negative = cytotoxicity” value falls from 2.38% to -0.386%.

First: CC(C)COC(=O)C(C)C
Second: CC(C)CCOCc1ccccc1
The “activity change, negative = cytotoxicity” value of the first is higher: 0.283% for the first, -4.77% for the second.

Going from `CCOc1ccc(NC(=O)CC(C)=O)cc1` to `CCOc1ccc2[nH]cc(C(=O)NCc3ccccc3)c(=O)c2n1`, the “activity change, negative = cytotoxicity” value falls from -2.9% to -13.2%.

First: CCCCCCCCCCCCCBr
Second: NCCCCCCNCCCCCCN
The “activity change, negative = cytotoxicity” value of the first is lower: 0.359% for the first, 0.69% for the second.

Compared with `COC(=O)[C@]1(C)CCC[C@@]2(C)[C@H]1CC=C1C=C(C(C)C)CC[C@@H]12`, `O=C=NC1CCC(CC2CCC(N=C=O)CC2)CC1` (stereo not given) is lower in “activity change, negative = cytotoxicity” value: 0.389% for the first, 0% for the second.

Compared with `C[Si](C)(C)O[Si](O)(O)O`, `N#CCCN(CCO)CCO` is lower in “activity change, negative = cytotoxicity” value: 10.6% for the first, -1.59% for the second.

For `N#CCCCC(C#N)CCC#N` (stereo not given), the “activity change, negative = cytotoxicity” value was 0.49%.

With `CCN=C1C=CC(=C(c2ccc(N(CC)CC)cc2)c2ccc(N(CC)CC)cc2)c2ccccc21` the Potency was 40.5 µM (active).
For `COc1cc(C(=O)NC2CCN(C)CC2)ccc1Nc1ncc2c(n1)N(C1CCCC1)CC(F)(F)C(=O)N2C`, the Potency was 37.4 µM (active).
For `CCCCCCC(O)CCCCCCCCCCC(=O)O` (stereo not given), the Potency was “inactive”.
For `On1ccccc1=S`, the Potency was 0.718 µM (active).
